Source: PubChem BioAssay AID588590 (National Center for Advancing Translational Sciences (NCATS), 2011)
Hit rate of the full screen: of about 390,000 compounds, about 4,000 (1%) were called active. Inconclusive results (about 7%) are left out. Many of the other results were omitted from the sample, so actives are more common in it than they were. Unmarked numbers belong to inactive results. Calls follow the shape of the dose curve; as a rule, active = well fitted inhibition curve with a large enough effect; inconclusive = small, poorly fitted or top-dose-only effect, or another doubt; inactive = no such curve, though single readings can be large or run the other way.

These compounds were tested against DNA polymerase iota (Homo sapiens) (UniProt Q9UNA4) (assay: qHTS for Inhibitors of Polymerase Iota). Settings: Pol iota fluorescent replication assay, 10 min; series mostly up to 115 µM; activity, negative = inhibition: at the top concentration.
Excerpt: DNA polymerases, such as Pol iota, are specifically involved in DNA repair. Pol iota specifically plays an important role in translesion synthesis, where the normal high-fidelity DNA polymerases cannot proceed and DNA synthesis stalls. […] Thus, while pol eta's (and most likely iota's) normal function is to protect humans against the deleterious consequences of DNA damage, under certain conditions they can have deleterious effects on human health. As a consequence, we propose to utilize a high throughput replication assay to identify small molecule inhibitors of pol iota.
In a collaboration between the National Institute of Child Health & Human Development (NICHD) and NIH Chemical Genomics Center, a high-throughput, fluorescent screen was developed to screen the NIH Molecular Libraries Small Molecule Repository (MLSMR). This screen is used to identify inhibitors of pol iota.
NIH Chemical Genomics Center [NCGC]
NIH Molecular Libraries Probe Centers Network [MLPCN]
Assay Submitter (PI): Roger Woodgate, NICHD)
Three microliters of reagents (buffer in column 3 and 4 as negative control and 10 nM Pol iota in columns 1, 2, and 5-48) will be dispensed into 1,536-well black solid-bottomed plate. Compounds (23 nL) will be transferred via Kalypsys pin tool equipped with 1536-pin array. The plates will then be incubated for 15 min at room temperature, and 1 µL substrate (50 nM final concentration) will be added to start the reaction and kinetically read twice at 0 min and 10 min on the Viewlux reader.
Potency is read from the fitted curve at half-maximal effect.

DNA polymerase iota (Homo sapiens), sequence (Q9UNA4 whole entry, looked up): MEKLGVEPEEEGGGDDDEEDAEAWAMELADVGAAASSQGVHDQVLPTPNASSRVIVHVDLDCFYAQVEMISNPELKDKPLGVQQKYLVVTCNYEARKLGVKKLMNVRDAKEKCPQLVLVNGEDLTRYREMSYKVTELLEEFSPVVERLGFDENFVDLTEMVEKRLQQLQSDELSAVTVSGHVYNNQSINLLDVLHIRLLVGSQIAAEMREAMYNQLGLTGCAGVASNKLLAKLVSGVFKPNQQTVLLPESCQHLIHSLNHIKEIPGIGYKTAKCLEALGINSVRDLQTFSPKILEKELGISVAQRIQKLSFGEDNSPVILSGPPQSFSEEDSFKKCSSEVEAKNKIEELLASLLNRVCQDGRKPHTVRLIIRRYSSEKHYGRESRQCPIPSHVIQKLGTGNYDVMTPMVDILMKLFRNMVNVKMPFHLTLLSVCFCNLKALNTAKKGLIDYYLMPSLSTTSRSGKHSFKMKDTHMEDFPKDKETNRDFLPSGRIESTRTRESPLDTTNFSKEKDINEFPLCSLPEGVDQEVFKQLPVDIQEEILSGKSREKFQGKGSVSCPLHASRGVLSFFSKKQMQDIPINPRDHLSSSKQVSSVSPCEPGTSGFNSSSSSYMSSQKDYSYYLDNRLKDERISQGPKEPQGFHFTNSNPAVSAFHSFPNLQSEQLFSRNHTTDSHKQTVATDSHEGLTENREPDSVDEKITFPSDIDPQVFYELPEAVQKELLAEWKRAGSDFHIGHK

Structure (SMILES) | activity, negative = inhibition | Potency
COc1cc(C(=O)NCCc2csc3nc(-c4ccccc4C)nn23)cc(OC)c1OC | -0.325% | 
CN(C)C(CNC(=O)c1cccc(C#N)c1)c1ccco1 (stereo not drawn) | -7.23% | 
CCC(=O)N1CCc2cc(S(=O)(=O)NC(CC(C)C)C(=O)NCCc3cccc(C)c3)ccc21 (stereo not drawn) | -4.86% | 
COc1ccc(C(=O)Nc2cccc(/C=C(/CCC(=O)O)c3nc4ccccc4s3)c2)cc1 |  | 12.6 µM (active)
CCCCN(CC)CCCNC(=O)c1nn(C)c2c1CS(=O)(=O)c1ccccc1-2 | 18.5% | 
Cc1ccccc1OCC(=O)Nc1c(C(=O)Nc2ccccc2F)oc2ccccc12 | 48.3% | 
Cc1ccn2c(=O)nc(SCC(=O)NCc3ccc4c(c3)OCO4)nc2c1 |  | 44.7 µM (active)
CCc1nnc(SCc2c(F)cccc2Cl)c2cc3sccc3n12 | 9.66% | 
CCc1nc2nc(C)cc(Nc3ccc(F)c(Cl)c3)n2n1 | 22.8% | 
O=C(c1cnn2c1NC(=C1CC1)C=C2C(F)F)N1CCc2ccccc2C1 | 20.7% | 
CN=C1SC(C(=O)O)CC(=O)N1C (stereo not drawn) |  | 89.1 µM (active)
O=C(/C=C/c1ccco1)NC(=S)Nc1ccccc1Br |  | 25.1 µM (active)
CC(=O)c1ccc(S(=O)(=O)Nc2ccc(-c3ccc4nncn4n3)cc2)cc1 |  | 50.1 µM (active)
O=C(NC1CC(=O)N(c2ccc(Cl)cc2)C1)C1CCCC1 (stereo not drawn) | 5.35% | 
COc1cc2nc(N3CCCN(C)CC3)nc(NC(C)C)c2cc1OC | 35.2% | 
Cc1cc(-c2n[nH]c(=S)n2-c2ccc(C)c(C)c2)no1 | -3.17% | 
CN(Cc1ccccc1)C(=O)c1cn(C)c2ccc(S(=O)(=O)N(C)C3CCCCC3)cc2c1=O | 29.5% | 
CN(C)C(CNC(=O)c1ccc(OCc2cn3ccccc3n2)cc1)c1ccco1 (stereo not drawn) |  | 22.4 µM (active)
COc1cc(-c2noc(-c3ccc(N4CCCC4)c([N+](=O)[O-])c3)n2)cc(OC)c1OC | 13.9% | 
COc1ccccc1NC(=O)CN1C(=O)c2ccccc2Sc2ccc(C(=O)N3CCCC3)cc21 |  | 79.4 µM (active)
CCc1ccc(NC(=O)CN2C(=O)C(c3ccccc3)=NC23CCCCCC3)cc1 | -2.09% | 

Structure (SMILES) | activity, negative = inhibition | Potency
Cc1nn(-c2ccc(F)cc2)c(Cl)c1/C=C(/CCC(=O)O)c1nc2ccccc2s1 | 58% | 
CCCOc1ccc(C2c3c(-c4ccccc4O)n[nH]c3C(=O)N2Cc2cccnc2)cc1 (stereo not drawn) | -8.5% | 
Cc1ccc(Cl)cc1NC(=O)Cc1ccc(-n2c(C)nc3cccnc32)cc1 | 16.1% | 
Cc1ccc(-c2ccnc3[nH]n(-c4ccccc4)c(=O)c23)cc1 | 4.79% | 
CCCCC(=O)OC1=CN(Cc2ccccc2)S(=O)(=O)c2ccccc21 | 2.75% | 
COc1ccc(CNC(=O)c2cc3c(-c4ccccc4F)nn(C)c3s2)c(OC)c1 | -0.744% | 
CC(C)c1ccc(Nc2nnc(SCC(=O)c3nnc(-c4ccccc4)o3)s2)cc1 |  | 22.4 µM (active)
COc1ccc(NC(=O)COCc2cc(-c3ccco3)on2)cc1 | -14.4% | 
Oc1c(CN2CCOCC2)ccc(CN2CCOCC2)c1O |  | 10 µM (active)
CCOc1ccc(NC(=O)C/C(C)=N/NC(=O)Cc2cccs2)cc1 | 16.3% | 
CCCCN(C)c1nnc(NC(=O)Nc2ccc(Br)c(C)c2)s1 | 59.7% | 
NS(=O)(=O)c1ccc(NS(=O)(=O)/C=C/c2ccccc2)cc1 | 30% | 
CCOc1ccc(NC(=O)COc2ccc(C(=O)N3CCC(C(N)=O)CC3)cc2OC)cc1 | 24.4% | 
COc1cccc(CNC(=O)CN2C(=O)CCc3cc(S(=O)(=O)N4CCOCC4)ccc32)c1 | 2.67% | 
CCC(=O)Nc1ccc(C(=O)NNC(=O)c2ccc(Cl)cc2)cc1 | 15% | 
Cc1cc(C(=O)Nc2ccc(C)c(S(=O)(=O)N3CCOCC3)c2)c2ccccc2n1 | 30.7% | 
COc1cc(C)ccc1OCCSc1nc2ccc(NC(=O)c3ccc(C)cc3)cc2s1 | 7.04% | 
Cc1cccc(CN2Cc3cccc4c3[C@H](C=CC4)CC2=S)c1 | 31.4% | 
CN(CC(=O)Nc1ccccc1F)S(=O)(=O)c1ccc2c(c1)c(=O)n(C)c(=O)n2C | -9.64% | 
CCCSc1ncccc1C(=O)O | 8.93% | 
Cc1cccc(C(C)C)c1NC(=O)C(NS(=O)(=O)c1cccc2nsnc12)c1ccccc1 (stereo not drawn) | 14.3% | 

Structure (SMILES) | activity, negative = inhibition | Potency
CN(C)c1ccc(C=Nc2ccc(/C=C/c3ccnc4ccccc34)cc2)cc1 | -10.6% | 
COc1ccc(Cc2nnc(NC(=O)c3cc(OC)c(OC)c(OC)c3)s2)cc1OC | -6.07% | 
CC(=O)N(C1=C(Cl)C(=O)c2ccccc2C1=O)c1ccc(C(=O)O)cc1 |  | 3.16 µM (active)
N#Cc1ccsc1NC(=O)CN1CCN(S(=O)(=O)c2cc(Cl)ccc2Cl)CC1 | -9.21% | 
O=C(COc1ccc(Cl)cc1)N1CCN(S(=O)(=O)c2ccc(Cl)cc2)CC1 | 0.841% | 
Cn1c(=O)cc(OCC(=O)N2CCN(c3ccccc3)CC2)c2ccccc21 | 4.97% | 
Cc1ccc(NC(=O)c2cc(-c3ccc(C)o3)nc3ccccc23)nc1 |  | 20 µM (active)
COc1ccc(-c2ccnc(SCC(=O)N3CCOCC3)n2)cc1 | -10.2% | 
CCn1c(C(=O)Nc2cc(Cl)ccc2C)cc2sc(Cl)cc21 | 36.3% | 
Cc1cc(C(=O)OCC(=O)NCc2ccco2)c(C)n1-c1ccccc1 |  | 22.4 µM (active)
O=C1/C(=C\c2ccc([N+](=O)[O-])cc2)CS(=O)(=O)C/C1=C/c1ccc([N+](=O)[O-])cc1 |  | 11.2 µM (active)
Cc1ccc(-n2ncc3c(=O)n(Cc4cccc(C(F)(F)F)c4)cnc32)cc1C | 2.4% | 
COc1cccc(-c2nn(-c3ccccc3)cc2/C=C(\C#N)C(=O)NCCCn2ccnc2)c1 | 196% | 
COc1ccc(-c2cc(-c3ccccc3)nc3c2COc2ccc(Cl)cc2-3)cc1 | 16.9% | 
CC1(C)CCc2cc(S(=O)(=O)N3CCN(c4nc(-c5cccs5)nc5ccccc45)CC3)ccc2O1 | 24.7% | 
CC1C(=O)Nc2ccc(S(=O)(=O)N3CCN(c4ccccc4F)CC3)cc2NC1=O (stereo not drawn) | 32% | 
Cc1ccc(Nc2c(-c3ccc(C)cc3)nc3cnccn23)cc1 | 9.48% | 
CCSc1nnc2c(n1)OC(c1ccc(OCC(=O)O)cc1)Nc1ccccc1-2 (stereo not drawn) | -9.22% | 
COc1ccccc1CNC(=O)CS(=O)(=O)c1cccc2nsnc12 | 1.49% | 
COc1ccc(C2Sc3ccccc3NC3=C2C(=O)c2ccccc23)c(OC)c1OC (stereo not drawn) | 19.2% | 
CCC(CC)C(=O)Nc1ccc(S(=O)(=O)Nc2nccs2)cc1 | 111% | 
